Out of some 85,000 compounds screened, about 35 (0.04%) were called active.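 How the source made its calls: active means viability drop by adding the cancer drug above about 55%, with treated viability meeting a 40% cutoff (limit read from the data); inactive means the rest, inconclusive results apart.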 The full list was thinned out, with actives kept by preference.

This assay in a line: reversal of MRP1-mediated doxorubicin resistance, primary screen, H69AR cells, doxorubicin co-treatment (AID 602).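 On differential viability (reversal): larger differential means the compound sensitizes cells more to doxorubicin.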 Particulars: CellTiter-Glo, 72 h, at 10 µM; for differential viability (reversal): stronger effect = higher value.
[1] abbreviates: H69AR cells + 2 uM doxorubicin, measured here: viability with 2 uM doxorubicin, stronger effect = lower value.
[2] abbreviates: H69AR cells, measured here: cytotoxicity without doxorubicin.

Take `CSC1=NP(=S)(SC)N(C)c2nc3n(c21)CCC3` (stereo not given): the differential viability (reversal) (H69AR cells + 2 uM doxorubicin) is 57.9% (active). The viability (usually the share of living cells, or the viability signal relative to a control) was 27.2% under setting [1] and 85.1% under setting [2].

`CCOc1ccc(CN(CCCl)CCCl)cc1C(=O)OC`: the differential viability (reversal) (H69AR cells + 2 uM doxorubicin) was -29% (inactive). Moreover, the viability was 83.1% under setting [1] and 54.1% under setting [2].

On to `Cn1c(O)c(C=NCCN2CCNCC2)c(=O)n(C)c1=O`, for which the differential viability (reversal) (H69AR cells + 2 uM doxorubicin) was 8.13% (inactive). The viability was 85.1% under setting [1] and 93.2% under setting [2].

Consider `CCN(N=Nc1nonc1OC)c1nonc1OC`, for which the differential viability (reversal) (H69AR cells + 2 uM doxorubicin) was 9.43% (inactive). For the same molecule, the viability is, setting by setting: under setting [1], 86.2%; under setting [2], 95.7%.

For `CC(=O)NC(=O)NC(C)Cc1ccccc1` (stereo not given), where the note is “H69AR cells + 2 uM doxorubicin”, the differential viability (reversal) was -9.72% (inactive). The viability was found to be 96.7% under setting [1] and 87% under setting [2].
